This passage reports outcome and AC50 results from PubChem BioAssay (EPA / NIEHS).

“And” between values parts separate entries of the source, which are not always exact repeats. Equal entries are not always repeated. The source holds several records for some structures; these can differ, active in one and inactive in another. The source made the active and inactive calls. Rule for the calls: active = hit-call score of the fitted dose curve at least 0.9, where 1 is the maximum; inactive = score below 0.9.

Read-out in test [1]: Human Leukocyte Antigen - DR isotype (HLADR), HLA-DRA (gene 3122)
Nature of the test: BSK_BE3C_HLADR: BioMAP Diversity Plus: BE3C Assay for Human Leukocyte Antigen - DR isotype (HLADR) Biomarker Activity (AID 2283032). Conditions: primary human bronchial epithelial cells; actives raise or lower the signal. The method, boiled down:
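BioMAP BE3C format: human bronchial epithelium, 24 h compound treatment, ELISA detection of HLA-DR, with bidirectional analysis relative to DMSO.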

Read-out in test [2]: Vascular cell adhesion molecule 1 (VCAM1), VCAM1 (gene 7412)
Put plainly: BSK_4H_VCAM1: BioMAP Diversity Plus: 4H Assay for Vascular cell adhesion molecule 1 (VCAM1) Biomarker Activity (AID 2283033).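 For outcome: cell-surface VCAM-1 protein measured by ELISA.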 Conditions: primary human endothelial cells (HUVEC); actives raise or lower the signal. The method, boiled down:
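In this human endothelial (HUVEC) system, biomarker ELISA was run 24 h after compound addition, and total protein in parallel wells was assessed by SRB at 560 nm; DMSO served as negative control.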

Read-out in test [3]: Interferon-gamma inducible Protein 10 (IP10), CXCL10 (gene 3627)
Nature of the test: BSK_BE3C_IP10: BioMAP Diversity Plus: BE3C Assay for Interferon-gamma inducible Protein 10 (IP10) Biomarker Activity (AID 2283034). The following applies: primary human bronchial epithelial cells; actives raise or lower the signal. An outline of the steps:
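BE3C cells (human bronchial epithelial, primary); 24 h exposure; ELISA for IP-10; DMSO-referenced bidirectional fit.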

Read-out in test [4]: Monokine induced gamma interferon (MIG), CXCL9 (gene 4283)
Put plainly: BSK_BE3C_MIG: BioMAP Diversity Plus: BE3C Assay for Monokine induced gamma interferon (MIG) Biomarker Activity (AID 2283035).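 For outcome: MIG protein measured by ELISA in BE3C cultures after 24 h of dosing.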 Conditions: primary human bronchial epithelial cells; actives raise or lower the signal. The method, boiled down:
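ELISA quantified MIG after 24 h exposure of primary bronchial epithelial cultures, analysed in both directions relative to DMSO. Cytotoxicity tracked in parallel cultures by sulforhodamine B staining.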

Read-out in test [5]: Transforming growth factor beta 1 (TGFb1), TGFB1 (gene 7040)
Put plainly: BSK_BE3C_TGFb1: BioMAP Diversity Plus: BE3C Assay for Transforming growth factor beta 1 (TGFb1) Biomarker Activity (AID 2283036;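 note: TGF-b1 protein level measured by ELISA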). The following applies: primary human bronchial epithelial cells; actives raise or lower the signal. The method, boiled down: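 TGF-b1 measured via ELISA, 24 h after chemical dosing of human bronchial epithelial cells (BE3C). Overt cytotoxicity assessed in parallel by SRB (0.1%, TCA-fixed, 560 nm); analysis bidirectional relative to DMSO.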

Read-out in test [6]: Plasminogen activator inhibitor-1 (PAI1), SERPINE1 (gene 5054)
Put plainly: BSK_BE3C_PAI1: BioMAP Diversity Plus: BE3C Assay for Plasminogen activator inhibitor-1 (PAI1) Biomarker Activity (AID 2283037). Conditions: primary human bronchial epithelial cells; actives raise or lower the signal. An outline of the steps:
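In this multiplexed primary-cell system, bronchial epithelial cells receive test chemical and are sampled at 24 h. PAI-1 is read by ELISA, with DMSO serving as negative control for bidirectional fitting.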

Read-out in test [7]: urokinase plasminogen activator (uPA), PLAU (gene 5328)
Nature of the test: BSK_BE3C_uPA: BioMAP Diversity Plus: BE3C Assay for urokinase plasminogen activator (uPA) Biomarker Activity (AID 2283038).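 For outcome: uPA protein level quantified by ELISA in cell cultures; uPA read one day after compound addition.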 Conditions: primary human bronchial epithelial cells; actives raise or lower the signal. An outline of the steps: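 Measured by ELISA: uPA from human primary bronchial epithelial cells 24 h after chemical treatment. Values derive from bidirectional curve fitting with DMSO serving as negative control. Total protein by SRB staining in parallel wells flagged overt cytotoxicity.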

Read-out in test [8]: Urokinase-type plasminogen activator receptor (uPAR), PLAUR (gene 5329)
Put plainly: BSK_BE3C_uPAR: BioMAP Diversity Plus: BE3C Assay for Urokinase-type plasminogen activator receptor (uPAR) Biomarker Activity (AID 2283039).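 For outcome: uPAR protein level measured by ELISA on the cells; cells exposed to compound for one day before measurement.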 Conditions: primary human bronchial epithelial cells; actives raise or lower the signal. The method, boiled down: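 Chemically treated human bronchial epithelial cells (lung primary) are assayed for uPAR by ELISA after 24 h, with data fitted in both directions using DMSO as negative control.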

Read-out in test [9]: Interleukin-6 (IL6), IL6 (gene 3569)
Nature of the test: BSK_CASM3C_IL6: BioMAP Diversity Plus: CASM3C Assay for Interleukin-6 (IL6) Biomarker Activity for (AID 2283040). The following applies: primary human coronary artery smooth muscle cells; actives raise or lower the signal.

Read-out in test [10]: Tissue plasminogen activator (tPA), PLAT (gene 5327)
Put plainly: BSK_BE3C_tPA: BioMAP Diversity Plus: BE3C Assay for Tissue plasminogen activator (tPA) Biomarker Activity (AID 2283041).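 For outcome: tPA level quantified by ELISA one day after compound addition.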 Conditions: primary human bronchial epithelial cells; actives raise or lower the signal. The method, boiled down:
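Using human lung primary bronchial epithelial cells, tPA was measured by ELISA 24 h after dosing; data fitted relative to DMSO.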

Read-out in test [11]: Interleukin-8 (IL8), CXCL8 (gene 3576)
Put plainly: BSK_CASM3C_IL8: BioMAP Diversity Plus: CASM3C Assay for Interleukin-8 (IL8) Biomarker Activity (AID 2283042).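 Note: IL-8 protein level quantified by ELISA.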 Conditions: primary human coronary artery smooth muscle cells; actives raise or lower the signal.

Read-out in test [12]: Human Leukocyte Antigen - DR isotype (HLADR), HLA-DRA (gene 3122)
Put plainly: BSK_CASM3C_HLADR: BioMAP Diversity Plus: CASM3C Assay for Human Leukocyte Antigen - DR isotype (HLADR) Biomarker Activity (AID 2283043).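 Note: cell-surface HLA-DR protein level quantified by ELISA.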 The following applies: primary human coronary artery smooth muscle cells; actives raise or lower the signal.

Read-out in test [13]: Macrophage colony-stimulating factor (MCSF), CSF1 (gene 1435)
Put plainly: BSK_CASM3C_MCSF: BioMAP Diversity Plus: CASM3C Assay for Macrophage colony-stimulating factor (MCSF) Biomarker Activity (AID 2283044).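 Note: M-CSF protein amount quantified by ELISA after 24 h exposure.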 Conditions: primary human coronary artery smooth muscle cells; actives raise or lower the signal.

Read-out in test [14]: Low-density lipoprotein receptor (LDLR), LDLR (gene 3949)
Put plainly: BSK_CASM3C_LDLR: BioMAP Diversity Plus: CASM3C Assay for Low-density lipoprotein receptor (LDLR) Biomarker Activity (AID 2283045).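 Note: LDLR protein level on the cell surface quantified by ELISA.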 Conditions: primary human coronary artery smooth muscle cells; actives raise or lower the signal.

Read-out in test [15]: Monocyte Chemoattractant Protein-1 (MCP1), CCL2 (gene 6347)
Put plainly: BSK_CASM3C_MCP1: BioMAP Diversity Plus: CASM3C Assay for Monocyte Chemoattractant Protein-1 (MCP1) Biomarker Activity (AID 2283046).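 Note: MCP-1 level quantified by ELISA 24 h after dosing.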 The following applies: primary human coronary artery smooth muscle cells; actives raise or lower the signal.

The nature of test [16]: BSK_CASM3C_Proliferation: Cell Proliferation Assessment in the BioMAP Diversity Plus: CASM3C Assay (AID 2283047).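 Note: sulforhodamine B total protein stain as relative cell number at 560 nm; sub-confluent cells exposed 48 h before staining; fitted both ways against DMSO so gain or loss of cell number.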 The following applies: primary human coronary artery smooth muscle cells.
Read-out in test [17]: Monokine induced gamma interferon (MIG), CXCL9 (gene 4283)
Put plainly: BSK_CASM3C_MIG: BioMAP Diversity Plus: CASM3C Assay for Monokine induced gamma interferon (MIG) Biomarker Activity (AID 2283048).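 Note: MIG protein level measured by ELISA.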 Conditions: primary human coronary artery smooth muscle cells; actives raise or lower the signal.

Read-out in test [18]: serum amyloid A (SAA), SAA1 (gene 6288)
Put plainly: BSK_CASM3C_SAA: BioMAP Diversity Plus: CASM3C Assay for serum amyloid A (SAA) Biomarker Activity (AID 2283049).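 Note: SAA protein level quantified by ELISA.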 The following applies: primary human coronary artery smooth muscle cells; actives raise or lower the signal.

Test [19] can be described thus: BSK_CASM3C_SRB: Viability Assessment in the BioMAP Diversity Plus: CASM3C Assay (AID 2283050).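 Note: total protein by SRB staining as cytotoxicity measure in parallel cultures; cells exposed to compound for 24 h.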 The following applies: primary human coronary artery smooth muscle cells.
Read-out in test [20]: Thrombomodulin, THBD (gene 7056)
Nature of the test: BSK_CASM3C_Thrombomodulin: BioMAP Diversity Plus: CASM3C Assay for Thrombomodulin Biomarker Activity (AID 2283051).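 Note: thrombomodulin protein level measured by ELISA 24 h after dosing.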 Conditions: primary human coronary artery smooth muscle cells; actives raise or lower the signal.

Turning to `COCC(C)O` (stereo not given), the result in [1], in test [2], in test [3], in test [4], in test [5] and in [6] was inactive. Moreover, the result in test [7], in [8], in test [9], in test [10], in [11] and in [12] was inactive. For the same compound, the outcome in test [13], in test [14], in test [15], in [16], in test [17] and in test [18] was inactive. Besides, the result in [19] and in test [20] was inactive.
For the compound `CCCCCCCCC(=O)O`, the result in test [1], in [2], in test [3], in [4], in test [5] and in test [6] was inactive. Besides, the outcome in test [7], in test [8], in test [9], in test [10], in test [11] and in test [12] was inactive. For the same compound, the outcome in test [13], in [14], in [15], in test [16], in [17] and in [18] was inactive. Also, the result in [19] and in [20] was inactive.
As for `OCCC(F)(F)C(F)(F)C(F)(F)C(F)(F)C(F)(F)C(F)(F)C(F)(F)C(F)(F)F`, the AC50 in test [1] is 18.3 µM (active) and 24.1 µM (active); in test [2], 41.3 µM (active) and 22.7 µM (active); in [3], 12.7 µM (active) and 17.9 µM (active); in [4], 33.5 µM (active) and 28.7 µM (active); in test [6] it was 16.7 µM (active) and 24.8 µM (active); in test [7], 27.9 µM (active) and 27.7 µM (active). Besides, the AC50 in [8] is 20.9 µM (active) and 22.9 µM (active); in test [10], 11.6 µM (active) and 14 µM (active); in test [11], 42.7 µM (active); in test [12], 20 µM (active) and 27.5 µM (active) and 18.9 µM (active); in test [13], 38.6 µM (active) and 30 µM (active); in test [14], 58.8 µM (active) and 55.4 µM (active). In addition, the AC50 was 48.6 µM (active) and 47.4 µM (active) in test [15]; 20 µM (active) and 22.5 µM (active) and 21.8 µM (active) in [16]; 46.4 µM (active) and 46.8 µM (active) in test [17]; 43 µM (active) and 37.9 µM (active) in test [18]; 48.7 µM (active) and 40.5 µM (active) in test [19]. Further, the outcome in test [1], in test [2], in [3], in [4], in test [5] and in test [6] was inactive. The outcome in test [7], in test [8], in test [9], in test [10], in test [11] and in [13] was inactive. In addition, the result in [14], in test [15], in [17], in test [18], in test [19] and in test [20] was inactive.
As to `CCCCC(CC)COC(=O)CCCCC(=O)OCC(CC)CCCC` (stereo not given), the result in [1], in [2], in test [3], in test [4], in test [5] and in test [6] was inactive. Also, the result in test [7], in [8], in [9], in [10], in test [11] and in [12] was inactive. For the same compound, the outcome in [13], in test [14], in [15], in test [16], in test [17] and in test [18] was inactive. The outcome in test [19] and in [20] was inactive.
In the case of `CCCCCCCCCCCCCCCS(=O)(=O)Oc1ccccc1`, the outcome in test [1], in test [2], in test [3], in [4], in test [5] and in [6] was inactive. Besides, the outcome in test [7], in test [8], in [9], in [10], in test [11] and in test [12] was inactive. For the same compound, the outcome in test [13], in test [14], in [15], in test [16], in test [17] and in test [18] was inactive. Also, the result in [19] and in [20] was inactive.

In general, AC50 refers to the concentration giving half of the maximal activity seen.
